# Measurements reported in the supplement of paper PMC6555819.
# What was measured:
# Test in all cases: PBM binding z-score (relative to random genomic background probes); higher = stronger binding; sequences stand for … in GC…GCGATTGACAGCGTAGAATGAAGG
# [1] = tested on: FXR:RXRa (NR concentration 270 nM, RXRa partner concentration 90 nM)
# Method in brief: (§1)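 Each nuclear receptor dimer, without ligand, was incubated for 1 h on custom Agilent 4×180K protein-binding microarrays. Binding was detected with antibodies against each partner (one per run), and scanned fluorescence was regression-normalized. The binding z-scores are referenced to random human genomic background probes.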
# [2] = tested on: LXRa:RXRa (NR concentration 270 nM, RXRa partner concentration 90 nM)
# Method in brief: as §1
# [3] = tested on: LXRa homodimer (NR concentration 270 nM)
# Method in brief: as §1
# [4] = tested on: LXRb:RXRa (NR concentration 270 nM, RXRa partner concentration 90 nM)
# Method in brief: as §1
# [5] = tested on: LXRb homodimer (NR concentration 270 nM)
# Method in brief: as §1
# [6] = tested on: PPARa:RXRa (NR concentration 270 nM, RXRa partner concentration 90 nM)
# Method in brief: as §1
# [7] = tested on: PPARg:RXRa (NR concentration 180 nM, RXRa partner concentration 90 nM)
# Method in brief: as §1
# [8] = tested on: PPARg:RXRa 270nM:90nM, anti-RXR (NR concentration 270 nM, RXRa partner concentration 90 nM)
# Method in brief: as §1
# [9] = tested on: PPARg:RXRa 30nM:10nM, anti-RXR (NR concentration 30 nM, RXRa partner concentration 10 nM)
# Method in brief: as §1
# [10] = tested on: PPARg:RXRa 90nM:30nM, anti-RXR (NR concentration 90 nM, RXRa partner concentration 30 nM)
# Method in brief: as §1
Sequence,PBM binding z-score [1],PBM binding z-score [2],PBM binding z-score [3],PBM binding z-score [4],PBM binding z-score [5],PBM binding z-score [6],PBM binding z-score [7],PBM binding z-score [8],PBM binding z-score [9],PBM binding z-score [10]
GGAACGAGGGGAAGTTGATAGCAGAGTTTGATGG,0.0996,-0.26,-0.307,-0.0221,-0.185,0.0181,0.515,0.29,-0.0775,0.258
CAAACTAGGTCAAGAGGTCAATGTCCGCTTCCCG,6.4,6.19,5.74,4.72,1.58,6.11,9.5,7.94,6.68,8
CTTGAAAGGTCGTGCTCAGGTGAGTATACCAAAC,5.86,4.22,0.0529,4.1,0.221,5.03,2.74,3.62,0.962,2.69
TATACAGGGTCAAAGGCCAGAGAACGAATGTCGA,6.59,6.22,2.13,4.88,2.25,6.02,8.23,7.5,5.41,7.34
TCTAGCAGGCCAGAGGGTAACTCAAGAGGTACGG,0.0239,-0.0819,-0.636,-0.399,-1.36,1.15,2.11,3.56,2.38,3.26
TCTATTAGTTGATTAGGGCAAGCGAAACAGCGGA,0.582,0.347,0.126,0.37,0.284,0.756,-0.0527,2.03,3.67,2.81
TCATATAGGTAAACAGGTGACAGTCCGTAAGTTA,0.832,0.858,0.306,0.84,-0.213,2.24,2.52,3.35,4.16,3.91
TTACCAAGGTGAACGTCGTTGATCCCTCTGTAGA,0.766,0.802,-0.455,1.01,-0.681,1.99,0.984,1.25,0.514,1.07
CAAACTAGGTCACGGAAGGTCAAAGTCGAATGAC,7.44,7.64,6.7,6.73,1.71,6.26,10.3,8.41,7.26,8.7
ATATGTACGTTACATCCGGGTCATTCAGGCTATG,1.77,1.94,1.06,2.44,0.756,2.53,1.39,1.41,0.502,1.35
GTACCAAGGTGCATAGGTCGTTGATGAGTAGGCG,0.192,0.486,0.209,-0.189,-0.908,1.3,1.21,1.88,0.013,1.15
ACTATTAGTTGAGACGAGGGCAACCGCTAGGTTG,0.861,0.155,-0.0789,0.0826,-0.113,0.374,0.327,0.207,-0.122,0.0431
GCAGACAGGTGAAACACAGGTAACTCAGGGTGGC,0.0737,0.312,-0.336,-0.415,-0.7,0.874,0.952,0.125,-0.424,-0.0605
ATCGAAAGTTCGAAGGTGAGTATACCCACCCGAA,0.822,1.16,0.11,0.739,-0.0356,1.9,1.07,1.17,0.177,0.844
CCGACTGGGGCAGAATGGTTACCATACCATCCGG,-0.449,-0.782,-0.449,-0.838,-1.2,-0.355,0.778,-0.289,-0.329,-0.35
TCAGACAGGTGAAGCTAACTCAGGTACGCAGTCG,0.462,0.31,-0.268,0.231,-0.92,0.744,0.519,1.5,3.44,2.75
AGTCAAAGTTCAGGACGATGTAACGTAAAGCACG,3.6,3.59,0.938,1.8,0.134,3.05,4.28,4.75,1.92,3.68
CCGACTGGGGGAAGGTTACCATAACGCACAGCCA,0.719,1.05,0.199,2.11,2.85,1.71,1.63,2.33,0.95,1.37
CCTATTGGGCCATCAGGTCATTGATATCAACGTT,1.84,1.28,1.09,1.42,-0.199,2.25,1.29,2.49,0.897,1.88
TCTATTAGTTGATTAGGGCAACCTAAACAGCGGA,0.561,0.704,0.325,0.595,0.8,0.918,0.209,1.95,3.39,2.86
GCTACTGGGGCAAAGCAGGTTACCATAAGGTTGG,0.552,0.174,-0.316,0.4,-0.276,2.24,2.37,2.63,0.398,1.52
ACGATTAGTTGACTTAGGGCAACCGATACGACGC,-0.0158,-0.0959,0.339,0.0402,-0.172,-0.0149,0.855,-0.28,0.0988,-0.124
TAGCCTAGGTCATTGCGCCAGTATAGTACGCATC,4.86,3.69,1.05,2.41,0.632,3.48,2.25,2.49,0.591,1.63
CCTACTGGGCCACGCAAGGTCATTGATTCAGTGA,2.92,3.83,2.79,2.39,-0.438,3.32,2.94,3.26,1.18,2.34
